From PubChem BioAssay AID1159580 (chemical genetic matrix, 2015)
Screen size: about 5,500 compounds; about 2,000 (36%) were called active. Roughly 18% stayed inconclusive and do not appear here. Some of the results follow. A number with no mark means an inactive call. No stated cut-off is given here; in the data, active means normalized growth mostly below about 0.91 (no sharp cut-off); inconclusive means no clear call, values can overlap the other calls; inactive means mostly above about 0.92.

Assay: chemical genetic growth profiling, strain panel (AID 1159580);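 further: tested at 20 µM; growth read once vehicle control cultures reached saturation at 30 °C; 1 = growth at the plate median or of vehicle wells; lower values mean less growth of the strain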
Details: S. cerevisiae deletion strains, growth OD

CC(C)(C)C(=O)/C(C#N)=C/c1c(Cl)cccc1Cl
normalized growth (locus YAR019C, strain CDC15, hits give low values): 0.366 (active)
normalized growth (locus YBL105C, strain PKC1, hits give low values): 0.373 (active)
normalized growth (locus YBR135W, strain CKS1, hits give low values): 0.894 (active)
normalized growth (locus YBR136W, strain MEC1, hits give low values): 0.722 (active)
normalized growth (locus YDL017W, strain CDC7, hits give low values): 0.695 (active)
normalized growth (locus YDL028C, strain MPS1, hits give low values): 0.919
normalized growth (locus YDL108W, strain KIN28, hits give low values): 0.957
normalized growth (locus YDL214C, strain PRR2, hits give low values): 0.124 (active)
normalized growth (locus YDR052C, strain DBF4, hits give low values): 0.915
normalized growth (locus YDR054C, strain cdc34, hits give low values): 0.291 (active)
normalized growth (locus YDR226W, strain ADK1, hits give low values): 0.913
normalized growth (locus YDR477W, strain SNF1, hits give low values): 0.11 (active)
normalized growth (locus YER123W, strain YCK3, hits give low values): 0.105 (active)
normalized growth (locus YER133W, strain GLC7, hits give low values): 0.108 (active)
normalized growth (locus YFL029C, strain CAK1, hits give low values): 0.315 (active)
normalized growth (locus YFR019W, strain FAB1, hits give low values): 0.108 (active)
normalized growth (locus YFR028C, strain CDC14, hits give low values): 0.575 (active)
normalized growth (locus YGR040W, strain KSS1, hits give low values): 0.112 (active)
normalized growth (locus YGR052W, strain FMP48, hits give low values): 0.136 (active)
normalized growth (locus YGR092W, strain DBF2, hits give low values): 0.11 (active)
normalized growth (locus YHR030C, strain SLT2, hits give low values): 0.111 (active)
normalized growth (locus YHR079C, strain IRE1, hits give low values): 0.112 (active)
normalized growth (locus YHR082C, strain KSP1, hits give low values): 0.137 (active)
normalized growth (locus YHR205W, strain SCH9, hits give low values): 0.000694 (active)
normalized growth (locus YIL147C, strain SLN1, hits give low values): 0.691 (active)
normalized growth (locus YJL095W, strain BCK1, hits give low values): 0.104 (active)
normalized growth (locus YJL157C, strain FAR1, hits give low values): 0.105 (active)
normalized growth (locus YJR016C, strain ILV3, hits give low values): 0.64 (active)
normalized growth (locus YJR066W, strain TOR1 (second series), hits give low values): 0.124 (active)
normalized growth (locus YJR066W, strain TOR1, hits give low values): 0.131 (active)
normalized growth (locus YKL048C, strain ELM1, hits give low values): 0.151 (active)
normalized growth (locus YKL067W, strain YNK1, hits give low values): 0.129 (active)
normalized growth (locus YKL101W, strain HSL1, hits give low values): 0.131 (active)
normalized growth (locus YKL193C, strain SDS22, hits give low values): 0.506 (active)
normalized growth (locus YKL203C, strain TOR2, hits give low values): 0.115 (active)
normalized growth (locus YLR113W, strain HOG1, hits give low values): 0.165 (active)
normalized growth (locus YLR133W, strain CKI1, hits give low values): 0.125 (active)
normalized growth (locus YLR403W, strain SFP1, hits give low values): 0.0102 (active)
normalized growth (locus YML070W, strain DAK1, hits give low values): 0.122 (active)
normalized growth (locus YMR001C, strain CDC5, hits give low values): 0.401 (active)
normalized growth (locus YMR205C, strain PFK2 (second series), hits give low values): 0.142 (active)
normalized growth (locus YMR277W, strain FCP1, hits give low values): 0.397 (active)
normalized growth (locus YNL006W, strain LST8, hits give low values): 0.341 (active)
normalized growth (locus YNL020C, strain ARK1, hits give low values): 0.118 (active)
normalized growth (locus YNL161W, strain CBK1, hits give low values): 0.402 (active)
normalized growth (locus YNL183C, strain NPR1, hits give low values): 0.132 (active)
normalized growth (locus YNL207W, strain RIO2, hits give low values): 0.359 (active)
normalized growth (locus YNL222W, strain SSU72, hits give low values): 0.619 (active)
normalized growth (locus YNL307C, strain MCK1 (second series), hits give low values): 0.105 (active)
normalized growth (locus YOL078W, strain AVO1, hits give low values): 0.492 (active)
normalized growth (locus YOL136C, strain PFK27, hits give low values): 0.116 (active)
normalized growth (locus YOR061W, strain CKA2, hits give low values): 0.157 (active)
normalized growth (locus YOR119C, strain RIO1, hits give low values): 0.115 (active)
normalized growth (locus YOR231W, strain MKK1, hits give low values): 0.131 (active)
normalized growth (locus YOR329C, strain SCD5, hits give low values): 0.513 (active)
normalized growth (locus YPL031C, strain PHO85, hits give low values): 0.102 (active)
normalized growth (locus YPL153C, strain RAD53, hits give low values): 0.115 (active)
normalized growth (locus YPL204W, strain HRR25, hits give low values): 0.11 (active)
normalized growth (locus YPL209C, strain IPL1, hits give low values): 0.495 (active)
normalized growth (locus YPL256C, strain CLN2, hits give low values): 0.152 (active)
normalized growth (locus YPR025C, strain CCL1, hits give low values): 0.652 (active)
normalized growth (locus YPR111W, strain DBF20, hits give low values): 0.949
normalized growth (strain NNK1, hits give low values): 0.265 (active)
normalized growth (strain TSCII, hits give low values): 0.322 (active)
